Assay outcomes as filed in PubChem BioAssay.
IDE exosite inh – exo-site inhibitors of human IDE, primary screen, biochemical, fluorescence anisotropy, probe displacement | purified IDE, FL-6b probe fluorescence polarization; hits give low values | z-score at 20 µM | 17,000 tested, 6.3% active | AID 1259349, 2017;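 active = z-score of -3 or lower, meaning strong loss of probe binding signal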;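 also: His-tagged human IDE residues 42-1019 made in E. coli with 30 nM FL-6b probe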
Starred values were filed as active, the others as inactive. The sample as a whole holds a higher share of hits than the screen did.

SMILES | IDE exosite inh
COCC(=O)N1CC(=O)N2[C@@H](CO)[C@H](c3ccc(C#CC(C)C)cc3)[C@@H]2C1 | 3.6
N#C[C@H]1[C@@H](c2ccccc2)[C@H](CO)N1C(=O)CN1CCOCC1 | 4.2
O=C(c1cccc(F)c1)N1CC(=O)N2[C@@H](CO)[C@H](c3ccc(C#Cc4ccc(F)cc4)cc3)[C@@H]2C1 | 3.4
COc1ccc(-c2ccc([C@@H]3[C@H]4CN(C(=O)C5CCC5)CC(=O)N4[C@H]3CO)cc2)cc1 | 3.1
COc1cccc(S(=O)(=O)N[C@@H]2CC[C@H](CC(=O)NC3Cc4ccccc4C3)O[C@@H]2CO)c1 | 0.61
Cc1noc(C)c1NC(=O)Nc1ccc2c(c1)C(=O)N([C@H](C)CO)C[C@@H](C)[C@H](CN(C)Cc1ccc3c(c1)OCO3)OCCCC[C@@H](C)O2 | 2.7
C[C@@H]1CN([C@@H](C)CO)C(=O)c2cc(NC(=O)Nc3cccc4ccccc34)ccc2O[C@@H](C)CCCCO[C@@H]1CN(C)S(=O)(=O)c1cn(C)cn1 | -3.9*
Cc1ccc(S(=O)(=O)Nc2ccc3c(c2)C(=O)N(C)[C@@H]2CC[C@H](CC(=O)NCCc4ccncc4)O[C@@H]2CO3)cc1 | 0.21
O=C(C1CCC1)N1CC(=O)N2[C@H](C1)[C@@H](c1ccc(C#Cc3cccc(F)c3)cc1)[C@@H]2CO | -1.3
CS(=O)(=O)N1CC(=O)N2[C@@H](CO)[C@H](c3ccc(C#CCC4CCCC4)cc3)[C@@H]2C1 | 0.99
OC[C@@H]1[C@@H](c2ccc(C#Cc3cccnc3)cc2)[C@@H]2CN(Cc3ccccc3F)CCCCN12 | -0.035
COc1ccccc1-c1ccc([C@@H]2[C@@H](CO)N3CCCCN(Cc4ccncc4)C[C@H]23)cc1 | -4.2*
C[C@@H]1CCCCO[C@@H](CN(C)C(=O)Nc2ccc3c(c2)OCO3)[C@H](C)CN([C@@H](C)CO)C(=O)c2cc(NS(=O)(=O)c3ccc(F)cc3)ccc2O1 | 0.72
O=C(CC1CC1)N1CC(=O)N2[C@@H](CO)[C@H](c3ccc(C#Cc4ccccc4)cc3)[C@@H]2C1 | -11*
C/C=C/c1ccc([C@@H]2[C@@H](CO)N3C(=O)CN(C(=O)Cc4cccnc4)C[C@H]23)cc1 | 1.1
COc1cccc(C#Cc2ccc([C@@H]3[C@H]4CN(S(=O)(=O)c5ccccc5C)CC(=O)N4[C@H]3CO)cc2)c1 | -0.49
C[C@@H]1CN([C@H](C)CO)C(=O)CCCn2nncc2CO[C@@H]1CN(C)C(=O)Nc1cccc(Oc2ccccn2)c1 | -1.6
O=C(C1CCOCC1)N1CC(=O)N2[C@H](C1)[C@@H](c1ccc(/C=C/c3ccccc3)cc1)[C@@H]2CO | -7.6*
O=C(CN1CCOCC1)N1[C@H](CO)[C@@H]2c3ccccc3NC[C@@H]21 | 3.2
Cc1ccccc1-c1ccc([C@H]2[C@@H](CO)N3CCCCN(C(=O)c4cccnc4)C[C@H]23)cc1 | -16*
O=C(Nc1ccccc1)N1CCCCN2[C@H](CO)[C@@H](c3ccc(C#Cc4ccccc4)cc3)[C@H]2C1 | 3.2
COCC(=O)N1CC(=O)N2[C@H](C1)[C@H](c1ccc(C#CC3CCCC3)cc1)[C@@H]2CO | 0.5
CN1C(=O)c2cc(NC(=O)Nc3ccccc3Cl)ccc2OC[C@@H]2O[C@H](CC(=O)O)CC[C@@H]21 | -0.56
COc1ccccc1-c1ccc([C@H]2[C@@H](CO)N(C(=O)c3cccc(F)c3)[C@H]2C#N)cc1 | -4.2*
O=C(NC1CCCC1)N1CC(=O)N2[C@@H](CO)[C@@H](c3ccc(-c4cccnc4)cc3)[C@@H]2C1 | 1.3
SMILES | IDE exosite inh
CCCNC(=O)N1CC(=O)N2[C@H](CO)[C@@H](c3ccc(C#Cc4ccc(F)cc4)cc3)[C@H]2C1 | 3.1
CCS(=O)(=O)N1CCCCN2[C@H](CO)[C@@H](c3ccc(-c4ccc(C(=O)N(C)C)cc4)cc3)[C@@H]2C1 | -0.38
CN(C)C(=O)c1cccc(-c2ccc([C@@H]3[C@@H](C#N)N(C(=O)C4CC4)[C@@H]3CO)cc2)c1 | -3.6*
COc1ccccc1NC(=O)N1CCCCN2[C@H](C1)[C@H](c1ccc(-c3cccc(C)c3)cc1)[C@@H]2CO | 2.2
CN(C)C(=O)c1cccc(-c2ccc([C@H]3[C@H](CO)N4CCCCN(C(=O)C5CCC5)C[C@@H]34)cc2)c1 | 1.9
COCC(=O)N1CC(=O)N2[C@H](C1)[C@@H](c1ccc(C#Cc3cccnc3)cc1)[C@@H]2CO | -0.066
CN(C)C(=O)c1cccc(-c2ccccc2[C@H]2[C@@H](C#N)N(C(=O)C3CC3)[C@@H]2CO)c1 | -0.92
O=C(CN1CCOCC1)N1CCCCN2[C@H](CO)[C@@H](c3ccc(-c4ccccc4F)cc3)[C@H]2C1 | 1.6
Cc1ccccc1-c1ccccc1[C@H]1[C@@H](CO)N(C(=O)c2cccc(F)c2)[C@H]1C#N | 1.4
O=C(C[C@@H]1CC[C@@H]2[C@H](COC[C@H](O)CN2Cc2ccc(C(F)(F)F)cc2)O1)N1CCc2ccccc2C1 | -0.64
O=C(NC1CCCC1)N1CCCCN2[C@@H](CO)[C@@H](c3ccc(/C=C/c4ccccc4)cc3)[C@@H]2C1 | -8.4*
O=C(c1ccncc1)N1CC(=O)N2[C@H](CO)[C@@H](c3ccc(-c4ccccc4)cc3)[C@@H]2C1 | -0.24
O=S(=O)(c1ccccc1F)N1CCCCN2[C@H](CO)[C@H](c3ccc(-c4cccnc4)cc3)[C@@H]2C1 | 0.54
